# Measured values from PubChem BioAssay.
# The source made the active and inactive calls.
# How the values were obtained:
# [1] = system: Plasmodium falciparum Sir2 (PF13_0152, Sir2A); test: pfSir2 binders on small-molecule microarrays, primary screen, biochemical, small-molecule microarray, 635 nm fluorescence (AID 1098); settings: small-molecule microarray binding, fluorescence 635 nm; higher = more signal;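 note: score merges spot fluorescence intensity with its signal-to-noise ratio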
# [2] = small-molecule microarray binders of probe aDKK1, primary screen, biochemical, biotinylated probe, 635/667 nm fluorescence (AID 1099); settings: higher = more signal;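 note: score merges 667nm spot fluorescence with signal to noise across triplicate slides; reference of the scale not given here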
# [3] = small-molecule microarray binders of probe aCHRDL2, primary screen, biochemical, biotinylated probe, 635/667 nm fluorescence (AID 1100); settings: higher = more signal
# [4] = splicing luciferase reporter signal modulators, primary screen, spliceosome inhibition project, cell-based, HEK293, splice +/- reporter (AID 1101); settings: luminescence, 24 h, higher = more signal, called active from +8 up or from −8 down;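 note: HEK293 cells carrying a splicing-competent luciferase reporter gene; test concentration not given here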
# [5] = target: Fibroblast growth factor 10 (Homo sapiens) (UniProt O15520); test: FGF10 binders on small-molecule microarrays, primary screen, biochemical, small-molecule microarray, 635 nm fluorescence (AID 1102); settings: FGF10 binding, fluorescence 635 nm, higher = more signal
# [6] = system: glycogen synthase kinase-3 (GSK3A per assay name; protocol says GSK3B); test: GSK3 binders on small-molecule microarrays, primary screen, biochemical, small-molecule microarray, 635 nm fluorescence, GSK3A (AID 1103); settings: small-molecule microarray binding, fluorescence 635 nm; higher = more signal; note: the record names both GSK3A and GSK3B
# [7] = target: Epidermal growth factor receptor (Homo sapiens) (UniProt P00533); test: EGFR binders on small-molecule microarrays, primary screen, biochemical, small-molecule microarray, 635 nm fluorescence (AID 1104); settings: EGFR binding, higher = more signal;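 note: score merges 667 nm emission intensity with spot signal to noise over triplicate slides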
# [8] = target: Follistatin-related protein 3 (Homo sapiens) (UniProt O95633); test: FSTL3 binders on small-molecule microarrays, primary screen, biochemical, small-molecule microarray, 635 nm fluorescence (AID 1105); settings: FSTL3 binding, higher = more signal;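 note: score merges emission near 667 nm and signal to noise per printed spot across three slides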
# [9] = target: Dickkopf-related protein 1 (Homo sapiens) (UniProt O94907); test: DKK1 binders on small-molecule microarrays, primary screen, biochemical, small-molecule microarray, 635 nm fluorescence scan (AID 1106); settings: DKK1 binding, higher = more signal;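 note: score merges emission near 667 nm with signal to noise over three replicate slides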
# [10] = system: Inhibin beta A chain (activin A); test: INHBA (activin A) binders on microarrays, primary screen, biochemical, small-molecule microarray, 635 nm fluorescence scan (AID 1107); settings: small-molecule microarray binding, higher = more signal;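 note: mouse activin A protein probed at 4.33 µg/mL on printed slides; score merges bound-protein fluorescence near 667 nm with spot signal-to-noise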
# Epidermal growth factor receptor (Homo sapiens), sequence (P00533 whole entry, looked up): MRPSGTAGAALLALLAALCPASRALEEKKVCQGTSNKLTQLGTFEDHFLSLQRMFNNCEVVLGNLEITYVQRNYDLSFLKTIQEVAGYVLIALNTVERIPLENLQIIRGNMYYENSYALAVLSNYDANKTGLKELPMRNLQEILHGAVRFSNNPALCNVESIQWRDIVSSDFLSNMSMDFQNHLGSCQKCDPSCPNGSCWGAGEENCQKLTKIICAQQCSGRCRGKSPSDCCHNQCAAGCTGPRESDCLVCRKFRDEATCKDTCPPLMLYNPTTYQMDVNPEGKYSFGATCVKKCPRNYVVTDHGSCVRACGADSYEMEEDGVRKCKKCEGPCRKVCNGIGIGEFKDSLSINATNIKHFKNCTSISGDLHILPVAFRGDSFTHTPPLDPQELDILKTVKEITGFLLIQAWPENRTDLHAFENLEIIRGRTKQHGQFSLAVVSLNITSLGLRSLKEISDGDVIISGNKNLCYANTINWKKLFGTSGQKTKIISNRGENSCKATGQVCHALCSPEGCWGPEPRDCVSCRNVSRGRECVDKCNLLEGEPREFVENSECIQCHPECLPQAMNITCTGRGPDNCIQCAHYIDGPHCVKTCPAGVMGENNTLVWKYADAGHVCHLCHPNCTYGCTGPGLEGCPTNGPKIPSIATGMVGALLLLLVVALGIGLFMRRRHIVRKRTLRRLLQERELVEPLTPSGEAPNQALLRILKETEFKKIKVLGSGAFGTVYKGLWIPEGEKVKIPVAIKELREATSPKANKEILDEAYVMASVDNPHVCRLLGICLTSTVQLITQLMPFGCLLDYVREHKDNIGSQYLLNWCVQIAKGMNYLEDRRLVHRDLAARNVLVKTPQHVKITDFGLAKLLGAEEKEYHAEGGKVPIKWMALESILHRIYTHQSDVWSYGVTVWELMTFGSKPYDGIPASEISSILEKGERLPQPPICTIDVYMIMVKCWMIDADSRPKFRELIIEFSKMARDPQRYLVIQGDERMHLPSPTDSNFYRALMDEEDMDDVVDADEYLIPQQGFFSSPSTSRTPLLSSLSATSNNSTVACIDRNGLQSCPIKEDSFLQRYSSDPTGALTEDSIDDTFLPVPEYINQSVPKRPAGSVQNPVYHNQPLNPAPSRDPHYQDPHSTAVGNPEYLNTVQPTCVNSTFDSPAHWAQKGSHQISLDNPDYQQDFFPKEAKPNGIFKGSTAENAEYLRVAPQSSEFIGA
# Fibroblast growth factor 10 (Homo sapiens), sequence (O15520 whole entry, looked up): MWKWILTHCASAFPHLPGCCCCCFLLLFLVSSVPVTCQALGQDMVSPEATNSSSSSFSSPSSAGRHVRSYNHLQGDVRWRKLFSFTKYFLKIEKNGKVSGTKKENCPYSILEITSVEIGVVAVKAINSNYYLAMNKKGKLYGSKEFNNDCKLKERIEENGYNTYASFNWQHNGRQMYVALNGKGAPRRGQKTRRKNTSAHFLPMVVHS
# Follistatin-related protein 3 (Homo sapiens), sequence (O95633 whole entry, looked up): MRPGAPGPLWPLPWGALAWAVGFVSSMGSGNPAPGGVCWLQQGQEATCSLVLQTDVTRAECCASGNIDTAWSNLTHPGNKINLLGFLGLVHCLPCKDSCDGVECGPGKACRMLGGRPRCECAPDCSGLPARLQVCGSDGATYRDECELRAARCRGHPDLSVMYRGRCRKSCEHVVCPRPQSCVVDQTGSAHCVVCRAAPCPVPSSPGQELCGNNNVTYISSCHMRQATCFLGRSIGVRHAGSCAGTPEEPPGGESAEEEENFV
# Dickkopf-related protein 1 (Homo sapiens), sequence (O94907 whole entry, looked up): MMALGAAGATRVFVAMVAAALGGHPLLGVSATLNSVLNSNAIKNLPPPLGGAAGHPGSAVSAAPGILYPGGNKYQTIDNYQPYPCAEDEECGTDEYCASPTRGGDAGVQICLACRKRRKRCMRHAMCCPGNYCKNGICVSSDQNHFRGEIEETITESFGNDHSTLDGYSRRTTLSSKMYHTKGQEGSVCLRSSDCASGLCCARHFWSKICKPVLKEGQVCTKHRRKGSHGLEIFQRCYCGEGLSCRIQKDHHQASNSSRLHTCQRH
SMILES,composite z-score [1],composite z-score [2],composite z-score [3],z-score [4],composite z-score [5],composite z-score [6],composite z-score [7],composite z-score [8],composite z-score [9],composite z-score [10]
O=C1C[C@@](C(=O)O)(c2ccc([N+](=O)[O-])cc2)[C@@H](c2ccc(CO)cc2I)N1C1CCCCC1,1.24,-0.162,0.862,-2.72 (inactive),1.27,-0.428,0.126,0.596,-0.605,0.775
CCOC(=O)C[C@H]1[C@H](OC(=O)c2ccc(C(=O)c3ccccc3)cc2)[C@@H](NC(=O)c2ccc3ccccc3n2)c2cc(OCCCO)ccc2N1C(=O)c1ccc2ccccc2n1,0.143,0.492,0.661,-0.679 (inactive),0.418,0.232,0.703,0.154,0.0952,0.41
O=C(NCC(O)CO)[C@@]1(Cc2ccccc2)COC(c2ccc(OCCCO)cc2)=N1 (stereo not given in full),-0.509,0.549,0.536,0.138 (inactive),-0.309,-0.546,-0.198,-1.21,-0.92,0.656
CCCNC(=O)[C@@]1(C)c2ccccc2C(=O)N(C(C)C)[C@H]1c1ccc(CO)cc1,1.2,0.695,1.09,0.208 (inactive),-0.668,-0.743,-1.14,-0.737,-0.612,-0.105
O=C(N1CCCCC1)[C@]1(CCS(=O)(=O)c2ccccc2)N=C(c2ccc(OCCCO)cc2)O[C@@H]1c1ccccc1,1.26,1.02,1.08,0.25 (inactive),0.997,1.31,-0.0354,0.536,-0.142,1.29
O=C1O[C@@H](c2ccccc2)[C@@H](c2ccccc2)N2[C@@H](c3ccc(O)cc3)[C@]3(C(=O)Nc4ccc(C#CCCO)cc43)[C@@H](C(=O)O)[C@H]12,1.67,2.56,1.64,-0.545 (inactive),0.472,-0.2,0.363,1.13,-0.107,1.76
C=C(CCCC)/C(=C/C[C@H](OC(C)=O)c1ccc(CO)o1)c1cc(C(=O)OC)ccc1OC,1.43,-0.0797,-0.438,-0.27 (inactive),1.25,0.469,-0.102,1.25,0.291,0.638
C[n+]1ccc2ccc(O)cc2c1,-0.0574,-0.147,-0.444,0.526 (inactive),1.07,0.534,1.19,1.45,1.31,1.53
Cc1ccc(N2C(=O)c3ccccc3[C@@H](C(=O)NC(C)C)[C@@H]2c2ccc(CO)cc2)nc1,1.87,0.167,0.61,0.245 (inactive),0.121,-0.0399,-0.416,-0.64,-0.32,0.726
C=CCC(OC(C)=O)[C@@H]1[C@@H](N(Cc2ccc(-c3cccc(C(F)(F)F)c3)o2)C(=O)c2ccc(C)cc2)c2cc(OCCCO)ccc2N1C(=O)c1ccc2ccccc2n1 (stereo not given in full),0.273,-0.164,0.253,0.168 (inactive),0.453,-0.124,-0.0487,0.483,0.381,1.4
CC(C)(C)OC(=O)CC[C@@]1(C(N)=O)N=C(c2ccc(OCCCO)cc2)O[C@@H]1c1ccccc1N=[N+]=[N-],1.73,0.751,0.83,-0.809 (inactive),1.46,1.22,-0.0882,0.616,-0.103,0.988
CC(=O)NCCCC[C@@H]1NC(=O)[C@@H]2C[C@H](C(=O)NCc3ccc(F)cc3)[C@H](c3ccc(O)cc3)N2C1=O,1.51,-0.239,-0.072,-0.661 (inactive),0.784,0.767,0.0059,0.177,0.592,0.0015
C=CCC(OC(C)=O)[C@@H]1[C@@H](N(Cc2cc3ccccc3o2)C(=O)c2ccc(-c3ccccc3)cc2)c2cc(OCCCO)ccc2N1C(=O)Cc1ccc2ccccc2c1 (stereo not given in full),-0.366,-0.172,0.351,0.121 (inactive),-0.0752,-0.418,-0.227,-0.187,-0.251,1.2
CC1CC/C=C\[C@H]2OC34C=CCN(Cn5nnc6ccccc65)C(=O)[C@H]3N(CCCO)C(=O)[C@@H]4C2C(=O)O1 (stereo not given in full),1.14,-0.12,0.763,-0.538 (inactive),-1.04,-1.31,-0.991,-0.97,-1.6,0.767
C=CC[C@@]1(C(N)=O)N=C(c2ccc(OCCCO)cc2)O[C@@H]1c1ccccc1N=[N+]=[N-],1.61,1.36,1.14,-0.0133 (inactive),0.63,0.649,0.0347,0.0562,1.16,1.38
C=C(COC)C(=O)CC[C@@H](OC(=O)c1ccccc1-c1ccccc1C(=O)O)c1ccc(CO)o1,1.51,-0.4,-0.69,-1.24 (inactive),1.57,0.464,0.109,0.399,1.14,0.466
COc1ccc(C#Cc2ccc3c(c2)[C@]2(C(=O)N3)[C@H](C(=O)N3CCc4cc(OC)c(OC)cc4C3)[C@H]3C(=O)O[C@H](c4ccccc4)[C@H](c4ccccc4)N3[C@@H]2c2ccc(OCCO)cc2)cc1,1.07,-0.029,-0.13,0.8 (inactive),1.29,1.27,0.504,1.08,0.671,0.0787

SMILES,composite z-score [1],composite z-score [2],composite z-score [3],z-score [4],composite z-score [5],composite z-score [6],composite z-score [7],composite z-score [8],composite z-score [9],composite z-score [10]
O=C1O[C@@H](c2ccccc2)[C@@H](c2ccccc2)N2[C@@H](c3ccccc3OCCO)[C@]3(C(=O)Nc4ccc(C#CC5(O)CCCCCC5)cc43)[C@@H](C(=O)NC[C@H](O)c3ccccc3)[C@H]12,1.06,1.64,0.204,-0.525 (inactive),1.3,0.868,0.265,1.08,0.283,1
COC(=O)c1c(CC[C@@H](CO)NC(=O)Nc2ncn[nH]2)oc(C(=O)Cc2ccccc2)c1C(=O)OC,0.0638,0.0272,-0.0621,0.801 (inactive),1.08,0.938,0.596,1.01,0.957,0.616
COc1cc2c(cc1O)C(c1ccc(CN3CCCC3)cc1)N(Cc1sc3ccccc3c1Cl)CC2 (stereo not given),1.41,0.0829,0.234,-0.478 (inactive),0.514,-0.111,0.521,0.988,1.12,1.35
Cc1cccc(/C=C/C=O)c1,0,-0.101,0.558,0.465 (inactive),-0.0736,-0.0687,-0.391,0.119,-0.214,0.561
CO[C@H]1O[C@H](CO)[C@@H](OC(=O)Nc2ccccc2-c2ccccc2)[C@H](OC(=O)Nc2ccccc2-c2ccccc2)[C@H]1OC(=O)Nc1ccccc1-c1ccccc1,1.54,0.677,0.607,-0.316 (inactive),1.4,1.35,0.197,1.36,0.289,0.628
CCOC(=O)C1=CC[C@@H](c2ccccc2)N(S(=O)(=O)c2ccc(C)cc2)[C@H]1c1ccc(C#N)cc1,0.802,1.17,1.18,-0.29 (inactive),0.278,1.29,-0.18,0.272,-0.972,0.676
C=CC[C@@]1(C(=O)OC)N=C(c2ccc(OCCCO)cc2)O[C@@H]1c1ccccc1CN=[N+]=[N-],1.55,-0.0877,0.892,-1.54 (inactive),-0.216,-0.215,-0.328,0.201,-0.231,1.15
C=C(C(=O)CC[C@@H](OC(=O)c1cccnc1)c1ccc(OCCO)cc1)C(C)C,0.603,-0.312,-0.188,-0.255 (inactive),0.922,0.154,-0.255,0.802,0.906,0.223
COC(=O)[C@@]1(Cc2ccc(OC)cc2)[C@H]2c3cc(C(=O)N4CCCC4)n(C[C@H](O)CO)c3C[C@H]2CN1C(=O)c1ccccc1,1.06,0.642,0.913,1.19 (inactive),0.974,-0.681,-0.352,-0.519,-0.385,0.903
COc1ccccc1CN1C(=O)c2ccccc2[C@](Cc2ccccc2I)(C(=O)NCc2ccccc2)[C@@H]1c1ccc(CO)cc1,0.17,0.131,0.875,0.164 (inactive),0.184,-0.0893,-0.593,-0.457,-0.341,0.9
Cc1ccc(S[C@]2(C(=O)NCc3ccccc3)CC(=O)N(Cc3cc(C(F)(F)F)cc(C(F)(F)F)c3)[C@@H]2c2ccc(CO)cc2)cc1,1.3,-0.614,-0.711,0.0364 (inactive),-0.431,-0.817,-0.662,-0.247,-0.422,0.283
[N-]=[N+]=NCc1ccccc1C[C@]1(C(N)=O)N=C(c2ccc(OCCCO)cc2)O[C@H]1c1ccccc1N=[N+]=[N-],0.573,0.911,1.16,-0.288 (inactive),0.617,1,-0.236,0.416,-0.322,1.45
O=C(NCc1ccccc1)[C@@H]1c2ccccc2C(=O)N(Cc2cc(F)cc(C(F)(F)F)c2)[C@H]1c1ccc(CO)cc1,1.09,0.125,0.519,-0.945 (inactive),0.29,0.243,-0.0881,0.588,-0.0135,0.517
C=C[C@H](C)[C@H](OC(=O)Nc1ccc(OC)cc1)c1ccc(O)c2ccccc12,0.443,-0.26,0.242,-0.632 (inactive),0.111,-0.667,-0.587,0.0608,-0.0641,0.997
C=C(C)[C@@H]1CC=C(C(O)C2C=CC3C(=O)N(Cc4ccccc4)C(=O)C3N2n2cnnc2)CC1 (stereo not given in full),0.827,0.546,1.11,-0.925 (inactive),-0.394,-0.724,-0.608,-0.739,-0.665,1.34
O=C1OCCC/C=C\[C@H]2OC34C=CCN(CCN5CCOCC5)C(=O)[C@H]3N(CCO)C(=O)[C@@H]4C12 (stereo not given in full),1.66,-0.214,0.0583,-1.15 (inactive),-0.506,-0.707,-0.676,-1.14,-0.507,-0.68
CN1C(=O)C2C=CC(C(O)c3ccc(Br)cc3)N(Nc3ccccc3)C2C1=O (stereo not given),-0.186,0.528,1.03,1.11 (inactive),-0.583,-1.21,-1.3,-1.09,-1.49,1.12
